“And” between values parts separate entries of the source, which are not always exact repeats. Equal entries are not always repeated. Inconclusive results are not listed. The source made the active and inactive calls. Calls follow the shape of the dose curve; as a rule, active = well fitted curve in the direction sought with a large enough effect; inconclusive = small, poorly fitted or top-dose-only effect, or another doubt; inactive = no such curve, though single readings can be large; an effect the other way counts as inactive or inconclusive.
Key:
[1] = biological target: Cellular tumor antigen p53 (Homo sapiens) (UniProt P04637); experiment: Primary qHTS for small molecule compounds that upregulate eGFP-tagged delta133p53alpha (in N-terminal) cells. (AID 2060322); details: NCI-H358 eGFP-delta133p53alpha fluorescence, 24 h; activation: stronger effect = higher value; also: nearly all actives have a fitted effect of over 75% in size; also: potency is read from the fitted curve at half-maximal effect;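 as to activation: cells pre-induced with doxycycline then dosed without doxycycline; series mostly up to about 56 µM; 0% = DMSO vehicle and 100% = reference activator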
In short: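 NCI-H358 cells pre-induced 24 h with 10 ng/ml doxycycline for eGFP-delta133p53alpha, plated dox-free and exposed 24 h at 37C to titrated compounds. Fixed, Hoechst-stained; gated GFP peak intensity by laser scanning cytometry, normalized to DMSO (0%) and 57.5 uM 5-azacytidine (100%).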

[2] = biological target: Aldehyde dehydrogenase, mitochondrial (Homo sapiens) (UniProt P05091); experiment: qHTS for Inhibitors of the Aldehyde Dehydrogenase Family (ALDH2) Primary screen (AID 2061308);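 also: plate controls were vehicle for no effect and reference inhibitor for full effect; nearly all actives have a fitted effect of over 55% in size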
[3] = biological target: Retinaldehyde dehydrogenase 3 (Homo sapiens) (UniProt P47895); experiment: qHTS for Inhibitors of the Aldehyde Dehydrogenase Family (ALDH1A3) Primary screen (AID 2061315);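 also: plate controls were DMSO vehicle for no effect and reference inhibitor for full effect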
[4] = BET inhibitor-based combinations targeting novel dependencies in MECOM-rearranged (r) AML: SET-2 cell line (AID 2202231); details: SET-2 AML cells viability, CellTiter-Glo luminescence, 48 h; viability: stronger effect = lower value, concentration not given here; also: nearly all actives have a fitted effect of over 35% in size; also: potency is read from the fitted curve at half-maximal effect;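 as to viability: plate controls were DMSO treated cells for no effect and wells without cells for full effect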
In short: (§1)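 Readout: CellTiter-Glo luminescence. Exposure: 48 h, 11 concentrations, 500 cells/well. Metric: AUC and within-line Z-AUC after DMSO/empty-well normalization.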

[5] = BET inhibitor-based combinations targeting novel dependencies in MECOM-rearranged (r) AML: MV-4-11 cell line (AID 2202233); also: nearly all actives have a fitted effect of over 45% in size; also: potency is read from the fitted curve at half-maximal effect
In short: (§2)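 Seeding density was 500 cells/well, and drug exposure lasted 48 hr under standard culture conditions. Read-out used CellTiter-Glo reagent with a 15 min room-temperature incubation before luminescence measurement; AUC and Z-AUC summarize the normalized responses.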

[6] = BET inhibitor-based combinations targeting novel dependencies in MECOM-rearranged (r) AML: AML-191 cell line (AID 2202236; also: nearly all actives have a fitted effect of over 35% in size; also: potency is read from the fitted curve at half-maximal effect)
In short: as §1

[7] = BET inhibitor-based combinations targeting novel dependencies in MECOM-rearranged (r) AML: HNT-34 cell line (AID 2202234); also: potency is read from the fitted curve at half-maximal effect; nearly all actives have a fitted effect of over 35% in size
In short: as §2

[8] = BET inhibitor-based combinations targeting novel dependencies in MECOM-rearranged (r) AML: AML-194 cell line (AID 2202237;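 also: plate controls were vehicle wells for no effect and wells without cells for full effect; nearly all actives have a fitted effect of over 40% in size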)
In short: as §1

[9] = BET inhibitor-based combinations targeting novel dependencies in MECOM-rearranged (r) AML: UCSD-AML1 cell line (AID 2202235);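 also: series mostly up to about 46 µM; plate controls were DMSO vehicle wells for no effect and blank wells for full effect; nearly all actives have a fitted effect of over 40% in size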
In short: as §2

Chain of Cellular tumor antigen p53 (Homo sapiens) (P04637 whole entry, looked up): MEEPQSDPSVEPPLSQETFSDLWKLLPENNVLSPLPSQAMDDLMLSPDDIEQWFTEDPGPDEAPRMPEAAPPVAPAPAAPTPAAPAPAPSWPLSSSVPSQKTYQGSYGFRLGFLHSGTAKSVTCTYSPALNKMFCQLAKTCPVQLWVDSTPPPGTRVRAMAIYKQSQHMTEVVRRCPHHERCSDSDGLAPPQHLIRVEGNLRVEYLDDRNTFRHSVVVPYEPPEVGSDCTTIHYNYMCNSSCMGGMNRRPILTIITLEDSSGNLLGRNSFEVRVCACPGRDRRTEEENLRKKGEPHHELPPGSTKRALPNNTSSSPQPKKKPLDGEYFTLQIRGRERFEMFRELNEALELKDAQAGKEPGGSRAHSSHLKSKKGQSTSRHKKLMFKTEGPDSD

Row | Compound | activation [1] | Potency [2] | Potency [3] | viability [4] | Potency [5] | Potency [6] | Potency [7] | Potency [8] | Potency [9] | Potency [1] | Potency [4]
1 | Cn1cc(-c2ccc3c(c2)CCN3C(=O)Cc2cccc(C(F)(F)F)c2)c2c(N)ncnc21 | -11.6% (inactive) | inactive | inactive | 105% (inactive) | 9.34 µM (active) | 18.6 µM (active) | – | – | – | – | –
2 | Cc1c(Cn2c(C)nc3c(C(=O)O)cc(N4CCOCC4)cc32)cccc1C(F)(F)F | -0.853% (inactive) and -13.4% (inactive) | inactive | inactive | 98.9% (inactive) | 4.68 µM (active) | 4.68 µM (active) | 5.9 µM (active) | inactive | – | – | –
3 | CCCOc1ccn2c(C(C)=O)cc(-c3ccccc3S(C)(=O)=O)c2c1 | -0.333% (inactive) | inactive | inactive | 93% (inactive) | – | 18.6 µM (active) | 18.6 µM (active) | inactive | inactive | – | –
4 | CCOc1ccn(-c2ccc(F)cc2)c(=O)c1C(=O)Nc1ccc(Oc2ccnc(N)c2Cl)c(F)c1 | 49.1% (inactive) | inactive | inactive | 104% (inactive) | 1.48 µM (active) | 8.33 µM (active) | – | – | inactive | – | –
5 | NC(=O)c1ccc(N(C(N)=O)c2c(F)cccc2F)nc1-c1ccc(F)cc1F | 24.3% (inactive) and 1.79% (inactive) | inactive | inactive | 106% (inactive) | inactive | inactive | – | inactive | inactive | – | –
6 | COc1cc2nccc(Oc3ccc(NC(=O)NC4CC4)c(Cl)c3)c2cc1C(N)=O | – | inactive | inactive | – | 2.09 µM (active) | 20.9 µM (active) | 9.34 µM (active) | inactive | – | 26.9 µM (active) | 18.6 µM (active)
